Pf Dd2 growth: Plasmodium falciparum Dd2 growth inhibition | P. falciparum Dd2 growth, SYBR Green, 72 h | Potency, µM (top dose mostly 28.9 µM), most hits filed as inhibitors | 4.3% of 120,000 active | AID 1347417; active means well fitted inhibition curve with a large enough effect; further: nearly all actives have a fitted effect of over 65% in size
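Readout: SYBR Green fluorescence, 485 nm excitation, 535 nm emission, after ~16 h lysis at 37C. Before that, Dd2-infected red cells (2.5% hematocrit) grew 72 h with compound, 29 uM top final concentration.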
Large screens that a line does not name were inactive. This is one part of a sample in which hits are shown more often than they occur.

COc1ccc(C(=O)N2CCCN(S(=O)(=O)c3ccccc3)CCC(=O)NCC2)cc1F	none
O=[N+]([O-])c1cc(-c2nc(-c3ccco3)no2)ccc1NCc1ccccc1	none
CC1CCC2(CC1)NC(=O)N(CC(=O)N(C)C1CCCCC1)C2=O (configuration not stated)	none
Cc1ccc(NC(=O)Cn2c(CCC(=O)O)ccc2-c2cccs2)cc1	none
CC(C)(C)c1cc(CC2(NCc3ccccc3O)COC2)no1	none
Cc1ccccc1-c1nn(-c2ccc(F)cc2F)cc1CN1CCC(O)CC1	Pf Dd2 growth 11µM
Cc1ccccc1OCC(O)Cn1c(=N)n(CCN2CCCCC2)c2ccccc21 (configuration not stated)	Pf Dd2 growth 2.8µM
CN(C)CC(=O)N1Cc2ccccc2CC2(CCCN(CC3CCNCC3)C2)C1 (configuration not stated)	none
CCOc1ccccc1NC(=O)N1CCC(N2CCN(Cc3ccccc3)C(=O)C2=O)CC1	none
O=C(Cn1c(=O)n(-c2ccccc2)c(=O)c2ccc(C(=O)NCc3ccc4c(c3)OCO4)cc21)Nc1ccc(Br)cc1F	Pf Dd2 growth 8.91µM
COc1ccccc1CNC(=O)[C@@H]1CNC[C@H]1COc1cccnc1	none
O=C(Nc1cnc(-c2ccc(C(F)(F)F)cc2)nc1)C1CCOC1 (configuration not stated)	none
O=C(CCc1cn2ccccc2n1)N[C@H]1[C@@H]2CCO[C@@H]2[C@@H]1C1CCCC1	none
CO[C@H]1C(=O)N(C(C)C)[C@H]1C1CCN(S(=O)(=O)c2cccs2)CC1	none
O=C1NC(=NC2CCCCC2)C2(CCN(Cc3ccc(F)cc3)CC2)N1c1cccnc1	none
CCc1ccc2c(c1)NC(c1cccs1)=NC(c1ccc(F)cc1)=N2	none
CC(C)(C)OC(=O)N1CCC(c2c(C(=O)NCCc3ccccc3)cnn2-c2ccc(F)cc2F)CC1	Pf Dd2 growth 5.6µM
O=C(N[C@H](c1ccccn1)C1CC(O)C1)c1cc(=O)n(-c2ccccc2)[nH]1 (some centres not stated)	Pf Dd2 growth 1.4µM
N#Cc1cccc(NC(=O)N2CCC[C@@H](O)[C@H](NC(=O)c3ccc(OCc4ccc(F)cc4)cc3)C2)c1	Pf Dd2 growth 5µM
CCc1ccc(-c2nc(CSCC(=O)NCc3ccccc3OC)c(C)o2)cc1	none
c1csc(-c2[nH]ncc2CNC2CCC3(CCNCC3)CC2)c1	none
CC(C)(C)c1coc([C@@H]2COCCN2Cc2ccc(C(=O)O)cc2)n1	none
COCC(=O)N1CCC2(CC1)OC(=O)N(Cc1cccc(OC)c1)C2(C)c1cccnc1 (configuration not stated)	none
Cc1ccc(NC2=C(c3ccc(C(F)(F)F)cc3)C(=O)c3ccccc32)cc1C	Pf Dd2 growth 0.79µM
Cc1ccc(NC(=O)N2C[C@@H](F)C[C@H]2C(=O)N2CCc3ccccc3C2)cc1Cl	none
COc1ccc(NC(=O)C2(C)CCCCC(=O)N2)cc1F (configuration not stated)	none
O=C(c1cc(-c2cccnc2)c2nncn2n1)N1CCOCC1	none
COc1ccc(Cl)cc1NC(=O)c1c(OC)cc(=O)n2c1CCCC2	none
O=C(CC1N=C2c3ccccc3N=C(SCc3ccc(F)cc3)N2C1=O)NCCc1ccccc1 (configuration not stated)	none
COCCOc1cc(C)c2c(c1C)C[C@H]([C@H](C)C(=O)NC1CCCC1)CC2	none
COc1ccc2[nH]cc(CCNC(=O)C3Cn4cccc4C(=O)N3CC(C)C)c2c1 (configuration not stated)	none
O=C(N[C@H]1CCN2C(=O)N(c3ccccc3)C(=O)[C@@H]2C1)c1cccnc1	none
CCCC(=O)N1Cc2ccccc2CC2(CCN(Cc3ccc(O)cc3)C2)C1 (configuration not stated)	Pf Dd2 growth 12.6µM
c1nc(-c2cc(NC3CCNCC3)nc3[nH]ccc23)c2sccc2n1	none
C=CCNC(=O)C[C@@H]1CCN(C(=O)Nc2cccc(C(F)(F)F)c2)C[C@@H]1CC	none
CC(C(=O)NC1CCN(c2cnn(CC3CC3)c(=O)c2)CC1)c1ccccc1 (configuration not stated)	none
O=C(OCc1ccccc1)N1CCOCC12CCN(Cc1ccc3[nH]ccc3c1)CC2	Pf Dd2 growth 7.08µM
CC(C)NC(=O)N[C@H]1C[C@H]2C(=O)NC[C@@H](CCC(=O)N3CCN(C)CC3)N2C1	none
Cc1cc(F)cc(CN2CCc3nc(C(=O)Nc4ccccc4)oc3CC2)c1	none
Cc1ccc(-c2noc([C@@H]3Cc4nc[nH]c4CN3CC3CCCCC3)n2)cc1	none
Cc1cccc(C)c1-n1ncc(C(=O)Nc2ccc3c(c2)OCO3)c1C1CCN(C(=O)OC(C)(C)C)CC1	none
COc1cccc(CC(=O)NC2CCN(C(=O)N3CC4CC(C3)[C@H]3CCCC(=O)N3C4)CC2)c1 (some centres not stated)	none
CCC(C)NC(=O)CC1Sc2ncccc2N(CC(C)C)C1=O (configuration not stated)	none
O=C(O)c1ccc(CN2Cc3[nH]cnc3C[C@H]2c2nc(-c3ccc(F)cc3)no2)cc1	none
Cc1ccccc1OCCn1c(=N)n(C(C)C)c2ccccc21	Pf Dd2 growth 5.6µM
Cc1ccc(-c2nc3ccccn3c2Nc2ccc3c(c2)OCCO3)s1	none
COc1ccc(CNC(=O)C[C@@H]2CCNC[C@@H]2Cc2cc(CC3CCCCC3)on2)cc1	Pf Dd2 growth 11µM
CN1C(=O)C2(CCN(C(=O)CCC3CCCC3)CC2)c2ccccc21	Pf Dd2 growth 5.6µM
CCOc1ccc(S(=O)(=O)c2cn(C)c3ccccc3c2=O)cc1	none
CCN(CC)c1cc2c(cc1F)c(=O)c(S(=O)(=O)c1ccccc1)cn2Cc1ccccc1	Pf Dd2 growth 13µM
COc1ccc(C(=O)N2CCC3(CC2)N(c2ccccc2)C(=O)CS3(=O)=O)cc1	none
COc1ccc(-c2nc3c(c(SCc4ccc(Br)cc4)n2)Cc2c(CO)cnc(C)c2O3)cc1	Pf Dd2 growth 1.1µM
Cc1cccc(C(=O)N2CCC3(CCCCO3)CC2)c1	none
CC(C)(C)c1ccc(-c2cc(C[C@H]3CNCC[C@H]3CC(=O)NCc3ccc(F)cc3)no2)cc1	none
Cc1cccc(CN2CC[C@@H]3OCC(=O)N(Cc4ccc(O)cc4)[C@H]3CC2)c1	none
COC1CCN(C(=O)C(C)(C)Oc2nn(CCOc3ccccc3)c3ccccc23)CC1	none
COc1ccc(C(C)NC(=O)COc2ccc(NC(=O)C3CC3)cn2)cc1 (configuration not stated)	none
COCCOC1CCOC2(CCN(C(=O)NCc3ccccc3)CC2)C1 (configuration not stated)	none
CN1CCC2(Cc3ccccc3CN([S+](C)(=O)[O-])C2)C1 (configuration not stated)	none
Cc1ccc(F)cc1S(=O)(=O)N1CCn2c(n[nH]c2=O)C1	none
COc1ccc(-c2cc(N3CCC(NC(=O)c4ccc(C)cc4C)C3)n[nH]2)cc1 (configuration not stated)	none
O=C(NC1CCCC1)N1CCN(c2nc3ncccc3o2)CC1	none
COc1ccc(Nc2ccc3ncn(-c4ccccc4)c(=O)c3n2)cn1	none
O=C(C1CCCC1)N1CC2(CCN(Cc3c[nH]c4ccccc34)CC2)Cc2ccccc21	Pf Dd2 growth 4.47µM
CCN(CC)Cc1cnc2c(C(=O)N3CCN(c4ncccn4)CC3)cnn2c1	none
COC[C@@H]1CN(Cc2ccc(F)cc2F)C[C@H]1C(=O)NC1CC1	none
CCN(CC)c1cc2c(cc1F)c(=O)c(S(=O)(=O)c1cccc(C)c1)cn2C	none
Cc1ccc(NC(=O)CN2C(=O)NC3(CCC(C)CC3)C2=O)cc1Cl (configuration not stated)	none
COCc1ncc(C)n1CCNC(=O)c1ccc(C)[nH]c1=O	none
COc1ccc(-c2ccccc2)cc1N1C(=O)[C@@H]2C[C@H]1CN2C(=O)C(C)(C)C	none
Cc1ccc(C)c(NC(=O)Nc2cc3c(cc2N2CCCCC2)n(C)c(=O)n3C)c1	Pf Dd2 growth 10µM
O=C(NCCC1CCN(C(=O)Nc2cc(F)cc(F)c2)CC1)c1ccccn1	none

Compound activity (PubChem BioAssay)
